Experimental data published in PubChem BioAssay (NCATS).
Several values for one entry are separate records, joined by “and”; a condition that tells them apart may be missing. Equal values may be shown once. Inconclusive results are not listed. Activity calls are given as the source filed them. The call rests on the fitted dose curve; in most records, active means well fitted inhibition curve with a large enough effect; inconclusive means small, poorly fitted or top-dose-only effect; inactive means flat fitted curve, though single readings scatter.

System: KB-3-1
Assay: Cytotoxic Profiling of Annotated Libraries Using Quantitative High-Throughput Screening (AID 1296008); further: nearly all actives have a fitted effect of over 60% in size
Settings: Five cell lines viability, CellTiter-Glo ATP luminescence, 48-72 h; max response: hits give low values
Text: Cell-based phenotypic screening is a commonly used approach to discover biological pathways, novel drug targets, chemical probes and high-quality hit-to-lead molecules. Many hits identified from high-throughput screening campaign are ruled out through a series of follow-up potency, selectivity/specificity, and cytotoxicity assays. Prioritization of molecules with little or no cytotoxicity for a more in-depth downstream evaluation influence the future direction of projects, so cytotoxicity profiling of the screening libraries at early stage is essential for increasing the likelihood of candidate success. […] For the annotated library, we also examined the primary targets and mechanistic pathways regularly associated with cell death. To our knowledge, this is the first study to use high-throughput screening to profile large libraries for cytotoxicity assessment in both normal and cancer cell lines. In summary, the results generated here constitutes a valuable resource for the scientific community and provides insight on identifying cytotoxic compounds with particular mechanisms of action, and prioritizing compounds with suitable cytotoxicity profile for further evaluation.
A pintool (Kalypsys) was used to transfer 23 nL of compound solution to the 1536-well assay plates. After 48 or 72 hr incubation at 37 degree Celsius, 5% CO2 and 95% humidity, 2.5 uL of CellTiter-Glo (Promega) was dispensed into each well using a dispenser (Aspect Automation, St. Paul, MN) with solenoid valves (Lee Valves, Westbrook CT). Plates were left at room temperature for 10 min before imaging the ATP-coupled luminescence using a ViewLux microplate imager (PerkinElmer, Waltham, MA).
On the % scale 0 is the no-effect control and ±100 the full control effect; potency means the concentration at half of the fitted maximal effect.

SMILES	max response	outcome	Potency
O=C(O)c1cccnc1Nc1cccc(C(F)(F)F)c1	5.86% (inactive) and -3.77% (inactive)		
Cc1ccc(C)c(OCCCC(C)(C)C(=O)O)c1	8.09% (inactive) and 8.97% (inactive)		
CCC1=C(C)CN(C(=O)NCCc2ccc(S(=O)(=O)NC(=O)NC3CCC(C)CC3)cc2)C1=O (stereo not given)	-10.1% (inactive) and -9.63% (inactive)		
Oc1ccc(-c2nc(-c3ccc(F)cc3)c(-c3ccncc3)[nH]2)cc1		inactive	
O=C1c2c(O)cc(O)cc2OC(c2ccc(O)c(O)c2)C1O (stereo not given)		inactive	
CCOc1cc(CC(=O)N[C@@H](CC(C)C)c2ccccc2N2CCCCC2)ccc1C(=O)O	4.6% (inactive)	inactive	
CCOC(=O)C(C)Oc1cccc2c(=O)n(CC(=O)Nc3ccc4c(c3)OCCO4)ccc12 (stereo not given)		inactive	
Cc1cc(Cl)ccc1OCCCC(=O)NO		inactive	
CNC[C@H](O)c1ccc(O)c(O)c1	2.62% (inactive)		
CCCOc1ccc2nc(NC(=O)OC)[nH]c2c1			731 nM (active)
CN(C)C(=O)COC(=O)Cc1ccc(OC(=O)c2ccc(N=C(N)N)cc2)cc1	4.33% (inactive) and 2.16% (inactive)		
CCN(CCO)CCCC(C)Nc1ccnc2cc(Cl)ccc12 (stereo not given)	-5.86% (inactive) and 9.19% (inactive) and -2.52% (inactive)		
NCCCCNCCCN	1.33% (inactive)		
O=C(OC1C[C@H]2CC[C@@H](C1)[N+]21CCCC1)C(O)(c1ccccc1)c1ccccc1 (stereo not given in full)	8.48% (inactive) and 5.72% (inactive)		
O=Nc1c(-c2c(O)[nH]c3cc(Br)ccc23)[nH]c2ccccc12			13200 nM (active)
CCC(C)(Oc1ccc(C2(c3ccc(OC(C)(CC)C(=O)O)cc3)CCCCC2)cc1)C(=O)O (stereo not given)	-0.0453% (inactive) and 5.37% (inactive)	inactive	
COc1cc2c(N3CCN(C(=O)Nc4ccc(OC(C)C)cc4)CC3)ncnc2cc1OCCCN1CCCCC1	-30.9% (inactive) and -5.38% (inactive)		
Nc1ccc(S(N)(=O)=O)cc1	4.1% (inactive) and 2.9% (inactive)		

SMILES	max response	outcome	Potency
CC1=C(C)C(=O)C(C(CCCCCC(=O)O)c2ccccc2)=C(C)C1=O (stereo not given)	6.39% (inactive)		
Oc1ccc2ccccc2c1SSc1c(O)ccc2ccccc12	9.23% (inactive)		
O=C(NCC1CCCCN1)c1cc(OCC(F)(F)F)ccc1OCC(F)(F)F (stereo not given)	3.67% (inactive)		
CC1Cc2ccccc2N1NC(=O)c1ccc(Cl)c(S(N)(=O)=O)c1 (stereo not given)	-19.1% (inactive) and -17.8% (inactive) and -4.71% (inactive)		
Cc1cc(=O)c2c(O)c3c(O)cc(=O)c4c3c3c(cc(O)c1c23)C(C)(C)C=4O			11.6 µM (active) and 23.5 µM (active)
NC(=O)Cc1cccc(C(=O)c2ccccc2)c1N	-8.75% (inactive)		
Cc1cc2cc3c(C)cc(=O)oc3c(C)c2o1	-3.63% (inactive)	inactive	
O=c1c(O)c(-c2cc(O)c(O)c(O)c2)oc2cc(O)cc(O)c12	2.62% (inactive)		
COc1ccccc1N1CCN(CCN(C(=O)C2CCCCC2)c2ccccn2)CC1	-8.11% (inactive) and 2.92% (inactive)		
Cc1ccc(NC(=O)c2ccc(CN3CCN(C)CC3)cc2)cc1Nc1nccc(-c2cccnc2)n1	-0.677% (inactive) and -9.97% (inactive) and -10.5% (inactive)		
O=C1NC(=O)C(c2ccccc2[N+](=O)[O-])=C1Nc1ccc(O)c(Cl)c1		inactive	
CCOC(=O)C1=C[C@@H](OC(CC)CC)[C@H](NC(C)=O)[C@@H](N)C1	14.9% (inactive) and 5.96% (inactive)		
Nc1ncn([C@H]2C[C@H](O)[C@@H](CO)O2)c(=O)n1	9.32% (inactive)	inactive	
CCCCC(CC)COC(=O)C(C#N)=C(c1ccccc1)c1ccccc1 (stereo not given)		inactive	
CN(C)CCCC1(c2ccc(F)cc2)OCc2cc(C#N)ccc21 (stereo not given)	-8.3% (inactive) and 1.59% (inactive)		
O=C(O)c1cn(-c2ccc(F)cc2)c2cc(N3CCNCC3)c(F)cc2c1=O	14.5% (inactive) and 6.97% (inactive)		
COc1c(O)cc2c(c1O)[C@@H]1O[C@H](CO)[C@@H](O)[C@H](O)[C@H]1OC2=O	6.75% (inactive) and -4.18% (inactive) and 5.95% (inactive)		
CC(C)c1nc(CN(C)C(=O)N[C@H](C(=O)N[C@@H](Cc2ccccc2)C[C@H](O)[C@H](Cc2ccccc2)NC(=O)OCc2cncs2)C(C)C)cs1	-5.85% (inactive) and -8.86% (inactive) and 1.74% (inactive)		
